A selection: hits, their analogues and other compounds. The true share with any hit is near 8.1%.
Sfp inh – Sfp phosphopantetheinyl transferase inhibition; Q9F4F7; Biochemical Sfp PPTase activity, qHTS; Potency, µM, hits mostly inhibitors; 310,000 tested, 3.5% active;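 further: the enzyme is Sfp with the accession as filed and its product quenches rhodamine fluorescence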
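Compounds were incubated with enzyme (final 15 nM) for 15 min at room temperature before substrate addition started the reaction. Fluorescence at 525 nm excitation, 598 nm emission was recorded immediately and after 30 minutes.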
Epigenetic derep – epigenetic control regulation, reporter derepression | murine LDR cells, GFP reporter derepression, 30 h | Potency, µM (doses to about 53.9 µM), hits mostly activators | 280,000 tested, 0.2% active | AID 1865; further: nearly all actives have a fitted effect of over 60% in size
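Derepression of a silenced CMV-GFP reporter in murine LDR cells is scored by enumerating GFP-positive cells with a laser-scanning microplate cytometer after 30 hours of treatment at 37 C.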
ClpP mod – qHTS Assay for Activators of ClpP | ATP-dependent Clp protease proteolytic subunit (Bacillus subtilis (strain 168)), P80244 | purified B. subtilis ClpP, FRET peptide cleavage, 20 min | Potency, µM (top dose mostly 57.5 µM) | 340,000 tested, 1.9% active | AID 651965, 2013; active means well fitted falling curve with a large enough effect; inconclusive means small, poorly fitted or top-dose-only effect; inactive means no such curve, though single readings can be large or run the other way; further: the source files actives as falling curves though it sought activators and does not explain the sign; nearly all actives have a fitted effect of over 65% in size
Target sequence (P80244 whole entry, looked up): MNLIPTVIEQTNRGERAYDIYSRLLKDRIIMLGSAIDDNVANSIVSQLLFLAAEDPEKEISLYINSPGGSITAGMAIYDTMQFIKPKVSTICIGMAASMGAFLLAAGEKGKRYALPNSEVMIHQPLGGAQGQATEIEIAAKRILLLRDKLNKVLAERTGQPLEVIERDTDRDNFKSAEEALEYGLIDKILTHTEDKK
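FRET quenching reversal measured ClpP activation: 10 microg/mL B. subtilis ClpP at pH 8 with the FRET-FV decapeptide, read at 430 nm after 320 nm excitation. The 20-min minus 0-min signal was scaled between DMSO/no-enzyme wells and ADEP (5.8 microM final).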
Gal4-VP16 FLuc – Gal4-VP16 reporter inhibition counter-screen. Potency, µM (top dose mostly 53.6 µM), hits mostly inhibitors. Drosophila S2 Gal4-VP16 UAS-luciferase, luminescence, 20 h. AID 2546. 310,000 tested, 3.5% active;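 further: Gal4-VP16 expression switched on by copper sulfate through the metallothionein promoter; nearly all actives have a fitted effect of over 50% in size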
RORgamma inh – ROR gamma (mouse) transcription inhibition | P51450 | Drosophila S2 Gal4-RORgamma UAS-luciferase reporter, 20 h | Potency, µM (top dose mostly 53.6 µM), usual class: inhibitors | 310,000 tested, 5.4% active | AID 2551; further: nearly all actives have a fitted effect of over 60% in size
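Compounds are pin-transferred onto Drosophila Schneider cells expressing a copper-inducible Gal4–ROR gamma transactivation domain fusion. After 1 hr, copper sulfate is added to 700 uM final; luciferase is read 20 hr later.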
PINK1 expr mod – modulators of PINK1 expression; Potency, µM (top dose mostly 76.6 µM), actives largely listed as activators; 410,000 tested, 0.2% active; PINK1 immunofluorescence, high-content cytometry, 24 h; active means well fitted activation curve with a large enough effect; inconclusive means small, poorly fitted or top-dose-only effect; cell line not stated here; further: nearly all actives have a fitted effect of over 65% in size
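Readout is PINK1 immunofluorescence, quantified alongside mitochondrial, cell and nuclear markers by laser-scanning microplate cytometry. Cells from a stable line were exposed to compound titrations (5 concentrations) for 24 hours, with CCCP controls.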
Hits are given with their value; 0 = inactive; ? = inconclusive; - = not tested or not shown. Unless noted, the call rests on the fitted dose curve; in most records, active means well fitted curve in the direction sought with a large enough effect; inconclusive means small, poorly fitted or top-dose-only effect, or another doubt; inactive means no such curve, though single readings can be large; an effect the other way counts as inactive or inconclusive.

SMILES | Sfp inh | Epigenetic derep | ClpP mod | Gal4-VP16 FLuc | RORgamma inh | PINK1 expr mod
COc1ccc(/C=C/c2noc(-c3ccccc3O)n2)cc1 | 0 | 0 | 0 | ? | ? | ?
OCCN(CCO)c1ccc(/C=C/c2ccnc3ccccc23)cc1 | - | - | 0 | - | - | -
Cc1csc(NC(=O)C2CCN(S(=O)(=O)c3cccs3)CC2)n1 | 0 | 0 | 0 | 0 | ? | 0
S=C1NC[C@H](Cc2cccc3ccccc23)N1CC1CCCCC1 | 0 | 0 | 0 | 5µM | 0.71µM | 0
CCCOc1ccc(Br)cc1-c1cc(-c2ccc(Cl)cc2)[nH]c1-c1ccncc1 | 0 | 0 | - | 0 | 0 | -
O=C1OCC2=C1C(c1ccc3c(c1)OCO3)Sc1ccccc1N2 (stereo not drawn) | 0 | 0 | 0 | 14µM | 0 | 0
N#Cc1nc(-c2ccco2)oc1NCCCN1CCOCC1 | 0 | 0 | 3.5µM | 0 | 0 | 0
Cc1noc2ncnc(Sc3ccccc3Cl)c12 | 0 | 0 | 0 | 0 | 0 | 0
CC(C)c1nc2ccc(Br)cn2c1NC1CCCC1 | 0 | 0 | 0 | ? | 7.1µM | 0
COc1ccc(OC)c(CCNC(=O)c2cnn(-c3ccccc3Cl)c2C2CCN(C(=O)OC(C)(C)C)CC2)c1 | - | 0 | 0 | - | - | 0
O=C(/C=C/c1c(F)cccc1Cl)NCc1ccco1 | 0 | 0 | 10µM | 0 | 0 | 0
Cc1ccc2oc(=O)c(/C=C(\O)c3cccs3)nc2c1 | 0 | 0 | - | ? | ? | 0
COc1cccc(NC(=O)/C=C/c2ccc([N+](=O)[O-])cc2)c1 | 50µM | 0 | - | 0 | 0 | 0
CCN1CCN(Cc2ccc(NC(=O)c3ccc(C)c(NC(=O)N4CCNC4=O)c3)cc2C(F)(F)F)CC1 | 0 | 0 | 0 | 0 | 0 | 0
COc1ccc(Cl)cc1NC(=O)CSc1nc(-c2ccco2)cc(C(F)(F)F)n1 | - | 0 | 0 | - | - | 0
CC1=CC(C)(C)N2C(=O)C3(C(C#N)=C(N)OC4=C3C(=O)CCC4)c3c(C)c(C)cc1c32 (stereo not drawn) | 0 | 0 | 0 | 0 | 0 | 0
CCc1ccc(C2CC(c3ccccc3)n3ncnc3N2)cc1 (stereo not drawn) | 0 | 0 | 0 | 0 | 17.8µM | 0
Cc1ccccc1OCC(=O)N1N=C(C(F)(F)F)CC1(O)C(C)(C)C (stereo not drawn) | ? | 0 | 0 | ? | ? | 0
O=C(c1cc(C(=O)NCCc2ccccc2)c(=O)n(CCc2ccccc2)c1)c1cc(Cl)ccc1O | 0 | 0 | 0 | 14.1µM | ? | ?
CCN(CC)CCn1c2ccccc2c2cnc(N)c(C#N)c21 | 0 | 0 | 14µM | 0 | 0.18µM | 0
Cn1cccc1/C=C1\Cc2ccccc2C1=O | 0 | 0 | 0 | 0 | 0 | 0
O=C(CCC(=O)Nc1ccc(Cl)cc1)N/N=C/c1ccc2c(c1)OCO2 | 0 | - | 0 | 14.1µM | 0 | ?
O=C1N=c2ccccc2=C1c1[nH]c(=S)[nH]c1O | 0 | 0 | 0 | 0 | 0 | ?
Cc1cc(C(=O)COC(=O)c2ccc[nH]c2=O)c(C)n1-c1ccccc1 | 0 | 0 | 0 | 0.45µM | 13µM | 0
O=C(NCc1ccccc1C(F)(F)F)C12CN(Cc3ccccc3)CC1C(c1ccc([N+](=O)[O-])cc1)=NO2 (stereo not drawn) | 2.2µM | 0 | 0 | 0 | ? | 0
SMILES | Sfp inh | Epigenetic derep | ClpP mod | Gal4-VP16 FLuc | RORgamma inh | PINK1 expr mod
CCOC(=O)c1ccccc1NC(=O)CSc1ncc(CO)n1Cc1ccc(C)cc1 | - | 0 | 0 | - | - | 0
COc1ccccc1-c1n[nH]c(=S)n1-c1ccccc1 | 0 | 0 | 0 | ? | 11.2µM | 0
CC(=O)Nc1ccc(-n2cc3c(c2-c2ccc(C)cc2)c(=O)n(C)c(=O)n3C)cc1 | - | 0 | 20µM | - | - | 0
O=C1C(=O)c2ncccc2-c2cccnc21 | 0.631µM | - | - | 0 | 0 | -
CC1CCc2c(sc3nc(-c4cc5cc(Br)ccc5oc4=O)[nH]c(=O)c23)C1 (stereo not drawn) | - | 0 | 0 | - | - | 0
CC(=O)Nc1ccc(/C=N/NC(=S)NC(C)C)cc1 | 0 | 0 | - | 0 | 16µM | 0
O=C(O)c1cc(-c2ccc3c(c2)OCO3)nc2ccccc12 | 0 | 0 | 0 | 0 | 0 | 0
CC(C)CC(=O)Nc1cc(-c2ccccc2F)nn1-c1ccccc1 | - | 0 | 0 | - | - | 0
COc1cccc(/C=C/c2ccc3cccc(O)c3n2)c1 | ? | - | - | 11µM | 3.5µM | 0
Cc1ccc(S(=O)(=O)/N=C2/NC(=O)/C(=C\c3cc(Br)cc(Br)c3O)S2)cc1 | ? | - | 0 | 0 | 11µM | 0
Cn1c(=O)c2nc3ccc(NC(=O)C(F)(F)F)cc3nc2n(C)c1=O | - | 0 | ? | - | - | 0
O=C(NCCc1ccccc1)C1CCN(c2ncnc3c2nc2n3CCCCC2)CC1 | - | 0 | 0 | - | - | 0
CC(=O)c1ccc(NC(=O)Nc2nnc(N3CCCC(C)C3)s2)cc1 (stereo not drawn) | - | 0 | 0 | - | - | 0

Bioassay records from PubChem BioAssay.
